# BAZ2B inh – blocks human BAZ2B | Q9UIF8 | AlphaScreen BAZ2B-H3K14Ac peptide displacement | Potency, µM (titrated, usually from 114 µM), for the others: top-dose activity change, negative = inhibition, hits mostly inhibitors | actives 4.4% (n = 360,000) | AID 504333; note: potency is the fitted concentration of half-maximal effect; % is set by controls: 0 for no effect and ±100 for the full control effect; nearly all actives have a fitted effect of over 60% in size
#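 Complex of BAZ2B and biotin-H3K14Ac (50 nM apiece) forms over 30 min at RT, then faces library compounds up to 110 uM for another 30 min; AlphaScreen beads added, 20 min dark incubation, luminescence read.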
# PI5P4Ka inh – blocks human PI5P4K alpha kinase activity; max response, %; P48426; PI5P4Kalpha enzyme, ADP-Glo luminescence, 60 min; hits give low values; actives 1.2% (n = 330,000); active = max response of -50% or lower; inconclusive = between -30% and -50%; inactive = -30% or higher; note: value at the top dose of about 77 µM; % is set by controls: 0 for no effect and ±100 for the full control effect
# Target sequence (P48426 whole entry, looked up): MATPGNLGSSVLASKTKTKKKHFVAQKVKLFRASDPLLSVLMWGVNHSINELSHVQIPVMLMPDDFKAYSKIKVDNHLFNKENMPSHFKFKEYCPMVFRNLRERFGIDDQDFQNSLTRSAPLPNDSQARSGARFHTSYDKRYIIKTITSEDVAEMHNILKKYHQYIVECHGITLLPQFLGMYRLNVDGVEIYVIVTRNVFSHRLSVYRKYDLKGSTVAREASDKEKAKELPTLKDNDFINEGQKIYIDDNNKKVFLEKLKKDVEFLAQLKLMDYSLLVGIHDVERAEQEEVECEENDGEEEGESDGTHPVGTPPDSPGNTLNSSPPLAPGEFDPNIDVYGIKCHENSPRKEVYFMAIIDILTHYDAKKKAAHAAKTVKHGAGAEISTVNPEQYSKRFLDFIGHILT
#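 Compounds were pin-transferred onto PI5P4Kalpha and substrate in HEPES pH 7.4 buffer with EGTA, CHAPS and 5% DMSO. ATP (5 microM final) started the reaction, which ran 60 minutes at room temperature before ADP-Glo detection.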
# HP1b binding inh – blocks HP1-beta chromodomain binding to methylated histone tails; Potency, µM (highest dose often 114 µM), without a hit: at the highest dose activity change, negative = inhibition, hits mostly inhibitors; P83916; actives 0.56% (n = 390,000); AlphaScreen HP1-beta / biotin-H3K9me3 peptide binding; note: potency is the fitted concentration of half-maximal effect; nearly all actives have a fitted effect of over 70% in size
#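 Compound inhibition of the preformed complex between 50 nM HP1-beta and 50 nM biotinylated H3K9me3 peptide was read by AlphaScreen. Buffer was PBS pH 7.4 with 0.01% Tween-20. Incubations ran 30 min at room temperature, with 10 ug/mL donor/acceptor beads.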
# G9a inh – blocks human histone lysine methyltransferase G9a; Potency, µM (series often up to 102 µM), inactives show at the top dose activity, negative = inhibition, actives largely listed as inhibitors; Q96KQ7; actives 8.8% (n = 350,000); G9a H3K9 monomethylation, AlphaScreen, 2 h; note: potency is the fitted concentration of half-maximal effect; % is set by controls: 0 for no effect and ±100 for the full control effect; nearly all actives have a fitted effect of over 75% in size
# Target sequence (Q96KQ7 913-1193 limits assumed): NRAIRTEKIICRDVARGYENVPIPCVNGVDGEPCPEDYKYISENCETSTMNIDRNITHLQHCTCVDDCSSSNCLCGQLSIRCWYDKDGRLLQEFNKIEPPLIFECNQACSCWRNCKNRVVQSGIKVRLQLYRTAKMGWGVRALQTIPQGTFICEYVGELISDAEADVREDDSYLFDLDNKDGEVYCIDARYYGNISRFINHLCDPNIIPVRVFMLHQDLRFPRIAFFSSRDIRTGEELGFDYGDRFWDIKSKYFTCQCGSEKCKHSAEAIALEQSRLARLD
#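 Compounds were preincubated with 20 nM G9a for 15 min, after which biotinylated H3K9 peptide (500 nM) and SAM (20 uM) started a 2 h room-temperature reaction. Monomethylated product was quantified by antibody-based AlphaScreen chemiluminescence.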
# JMJD2A Tudor – blocks the human JMJD2A Tudor domain; O75164; AlphaScreen JMJD2A-Tudor / H3K4me3 peptide binding; Potency, µM (doses to about 114 µM), for inactives: at the top dose activity change, negative = inhibition, hits mostly inhibitors; actives 4.4% (n = 390,000); note: potency is the fitted concentration of half-maximal effect; % is set by controls: 0 for no effect and ±100 for the full control effect; nearly all actives have a fitted effect of over 50% in size
# L3MBTL1 block – L3MBTL1 (human) inhibition; AlphaScreen L3MBTL1–H3K9me1 peptide binding; Potency, µM (doses to about 57.1 µM), inactives show at the highest dose activity, negative = inhibition, most hits filed as inhibitors; AID 485360; actives 0.66% (n = 230,000); Q9Y468; note: potency is the fitted concentration of half-maximal effect; % is set by controls: 0 for no effect and ±100 for the full control effect; nearly all actives have a fitted effect of over 60% in size
#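 First, the protein-peptide complex forms for 30 min at room temperature (L3MBTL1 50 nM, biotinylated H3K9me1 peptide 75 nM). Next, compounds are pin-transferred and incubated 30 min. Finally, AlphaScreen beads are added and read after 30 min.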
# * hit, by the source's call; ? = inconclusive; · = no result given; ! = a repeat was not active; [ ] = another dose, or the depositor's remark. Shown are actives, neighbours in structure and some others; about 11% of the full set was active somewhere. Unless noted, calls come from the whole dose curve; as a rule, active = well fitted inhibition curve with a large enough effect; inconclusive = small, poorly fitted or top-dose-only effect; inactive = no such curve, though single readings can be large or run the other way.
SMILES,BAZ2B inh,PI5P4Ka inh,HP1b binding inh,G9a inh,JMJD2A Tudor,L3MBTL1 block
COC(=O)C1=C(C(=O)OC)[C@@H]2N(C)c3ccc(OC)cc3[C@@]23C[C@@H](C(=O)OC)N(C(=O)c2cc(C)oc2C)C3=N1,·,5,?,·,45µM*,·
O=C(c1ccccc1)c1ccc(NCCCn2ccnc2)c([N+](=O)[O-])c1,40µM*,-1,?,-8%[2.33 µM],40µM*,·
CCN(C(=O)CSc1nnnn1-c1ccccc1)c1c(N)n(Cc2ccccc2)c(=O)[nH]c1=O,-6%,-2,36%,13µM*,-13%,1%
CC(C)(C)OC(=O)[C@H](CCCCN)NC(=O)c1nc[nH]c1C(=O)N[C@@H](CCCCN)C(=O)OC(C)(C)C,·,1,46%,·,50µM*,1%
Oc1cccc(N2Cc3ccccc3C2)c1,-25%,?,22%,17%[2.33 µM],?,·
COc1ccc(C(=O)/C=C/C(=O)N(CC(=O)NC2CCCCC2)Cc2ccccc2OC)c(O)c1,-29%,-11,26%,18µM*,-14%[57.1 µM],-4%
CCCN1C(=O)c2cc(C(=O)Nc3ccc(OC)c(OC)c3)ccc2C1Nc1ccc(OC)c(OC)c1 (stereo not given),-7%,5,36%,-1%,-13%,·
COc1ccc(/C=C/C(=O)c2ccc(OC)cc2OC)cc1,-11%,5,33%,5%[12.7 µM],-11%,-5%
Nc1ccc(Cn2ccc3c4c(N)nc(N)nc4ccc32)cc1,·,?,79µM*,·,45µM*,·
CC(C)C[C@@H]1NC(=O)[C@H](Cc2ccc(O)cc2)NC(=O)c2cc([N+](=O)[O-])cc(I)c2NCCC[C@@H](C(N)=O)NC1=O,?,-1,22%,71µM*,-19%,6%
CCOc1ccc(C2C(C(N)=O)=C(C)Nc3nc(SCc4ccccc4)nn32)cc1 (stereo not given),?,·,39%,-23%[59 µM],-6%,·
CCn1c(=O)c2cc(C(=O)NCCc3ccc(OC)c(OC)c3)sc2c2ccccc21,-3%,·,11%,-10%[59 µM],-17%,·
COc1ccc(NC(C)=O)cc1NS(=O)(=O)c1cn(C)c(=O)n(C)c1=O,79µM*,3,45%,-9%,-10%,2%
N#C/C(=C/c1ccc(N2CCCCC2)o1)c1cccc(F)c1,40µM*,·,?,2.5µM*,45µM*,·
C=CCNC(=O)CSc1nc2sccc2c(=O)n1-c1ccccc1,6%,-60*,6%,-15%,-8%,·
Cc1cc(C)c2c(NC(N)=S)n[nH]c2n1,0%,1,-1%,25µM*,32µM*,·
COc1cccc(CNC(=O)c2cc(-c3ccc(Cl)cc3)n[nH]2)c1,1%,·,50%,16%[59 µM],-11%,·
COc1ccc(Oc2ncc3nc(-c4cccc(C#N)c4)c(=O)n(C)c3n2)cc1,·,·,·,5%[0.501 µM],·,·
Nc1ccc2c(c1)OC1(CCCCC1)O2,?,-23,?,-17%[59 µM],56µM*,·
COc1cc(/C=C2/SC(=S)NC2=O)ccc1OS(=O)(=O)c1ccc(C)cc1,50µM*,-85*,?,20µM*,56µM*,-6%
Cc1ccccc1OCC(=O)Nc1nnc(S(=O)(=O)N(C)c2ccccc2)s1,?,·,-5%,?,-24%,·
O=C(CCCc1nc2ccccc2s1)Nc1nccs1,-2%,-7,23%,40µM*,-11%,5%
Nc1ncc(S(=O)(=O)Nc2ccc(F)cc2F)cn1,3%,·,26%[57 µM],-3%[59 µM],-5%,·
CNC[C@H](O)c1ccc(O)c(O)c1,50µM*,-1,14%,7.9µM*!,-28%,?
Cc1ccc(NC(=O)Cn2c(=O)n(-c3ccc(CC(=O)NCC4CCCO4)cc3)c(=O)c3ccccc32)cc1 (stereo not given),2%,·,23%,-4%[59 µM],-5%,·
SMILES,BAZ2B inh,PI5P4Ka inh,HP1b binding inh,G9a inh,JMJD2A Tudor,L3MBTL1 block
Cc1cc(C)cc(NC(=O)CCn2c(=S)[nH]c3ccccc3c2=O)c1,-3%,-4,29%,64%,-11%,·
CCCn1c(N2CCN(CC(=O)Nc3ccc4c(c3)OCCO4)CC2)nc2ccccc21,?,-3,27%,50µM*,?,4%
O=C(CNCc1cccs1)Nc1ccc(OC(F)(F)F)cc1,28µM*,3,28µM*,-12%[2.33 µM],4µM*,·
COc1ccc(-n2c(=O)c(CCc3ccccc3)nc3cnc(N(C)C)nc32)cc1,·,·,·,2%[12.7 µM],·,·
S=c1[nH]nc(-c2ccc(Cl)cc2)n1CCCN1CCOCC1,6%,-2,16%,40µM*,10µM*,·
CC(=O)c1ccc(NC(=S)N2C(C)CCCC2C)cc1 (stereo not given),11%,·,·,50µM*,·,0%
Cc1cccc(CNc2ncncc2-c2ccccc2CN(C)C)c1,·,·,·,25%[0.501 µM],·,·
Cc1nc2nc(SCC(=O)NCCc3ccc(Cl)cc3)nn2c(C)c1Cc1ccccc1Cl,-8%,·,17%,-30%[59 µM],-29%,·
COC(=O)c1ccc(NC(=O)c2cc(S(=O)(=O)N3CCc4ccccc43)cn2C)cc1,1%,·,46%,-17%[59 µM],-15%,·
CC(C)CC1Nc2ncnc(N3CCN(c4ccccn4)CC3)c2N(Cc2ccc(Br)cc2)C1=O (stereo not given),-35%,0,35%,?,-35%,-13%
O=C(/C=C/Nc1ccc(F)c(F)c1)c1cccs1,1%,3,31%,45µM*,-19%,-2%
O=C(c1ccncc1)N(Cc1ccccc1)Cc1nc2ccccc2c(=O)[nH]1,3%,6,39%,15%[12.7 µM],-21%,·
CCOc1ccc2nc(SC3CC(=O)N(c4ccc(OC)cc4OC)C3=O)sc2c1 (stereo not given),-22%,0,34%,32µM*,-22%,-7%
CC(C)(C)c1ccc(C2=CC(c3ccccc3)n3ncnc3N2)cc1 (stereo not given),·,-17,82%,·,-25%,·
O=C(CSc1nnc(CNC(=O)c2ccccc2F)n1-c1ccccc1)Nc1ccccc1F,-13%,·,15%,-25%[59 µM],-7%,·
N#Cc1ccc(OCC(=O)NC2CCCCCC2)cc1,·,2,11%,·,-1%,11%
COC(CN1C(=O)C(=O)/C(=C(/O)c2ccccc2)C1c1ccccn1)OC (stereo not given),-36%,-5,31%,50µM*,-1%,-2%
Nc1nc2c(s1)CCc1c-2cnn1-c1ccccc1,45µM*,?,11µM*,?,25µM*,32µM*
CC(C)NCCOc1cccc(Br)c1,?,0,11%,50µM*,4%,·
CCOC(=O)C(C)CC(C)C(=O)N1CCOCCOCCN(C(=O)C(C)CC(C)C(=O)OCC)CCOCC1 (stereo not given),8%,4,32%,2%,2%[57.1 µM],4%
CCN1CCn2c3c(c4cc(Cl)ccc42)CCCC31 (stereo not given),35µM*,21,4%,?,-26%[11.4 µM],-11%
Nc1ccccc1Nc1cc(-c2ccccc2)nn1-c1cccc(Cl)c1,11µM*,16,45µM*,?,20µM*,?

# Compound activity: PubChem BioAssay, National Center for Advancing Translational Sciences (NCATS)
